# ± gives the standard deviation of the averaged measurements.
# Test system: Drosophila virilis antennal basiconic sensillum AB9
# Test: odor-evoked OSN spike response (post minus pre-stimulus); higher = stronger neuronal excitation
# Conditions: odor dilution: 10^-4
# Procedure: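 Single sensillum recordings from antennal basiconic sensilla of D. virilis. A 500 ms pulse of odorant (10^-4 in mineral oil or DMSO) was delivered; the response is the change in spike frequency between the 1 s pre- and post-stimulus windows (spikes/s).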
row,Structure (SMILES),odor-evoked OSN spike response [spikes/s]
1,CC(C)=O [acetone],93.7 ± 30

# Source: the supplement of paper PMC10477191
